Bioassay records (PubChem BioAssay)
HP1b chromo inh = HP1-beta chromodomain-methylated histone interaction inhibition; Potency, µM (titrated, usually from 114 µM), usual class: inhibitors; P83916; hit rate 0.56% among 390,000; AlphaScreen HP1-beta / biotin-H3K9me3 peptide binding; further: nearly all actives have a fitted effect of over 70% in size
Target sequence (P83916 whole entry, looked up): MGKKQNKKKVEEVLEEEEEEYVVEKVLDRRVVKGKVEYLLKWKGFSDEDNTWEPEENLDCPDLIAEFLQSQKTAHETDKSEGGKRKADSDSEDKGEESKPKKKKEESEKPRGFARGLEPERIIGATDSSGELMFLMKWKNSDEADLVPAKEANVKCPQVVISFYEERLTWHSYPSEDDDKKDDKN
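AlphaScreen: HP1-beta (50 nM) preformed 30 min with biotin-H3(1-18)K9me3 peptide (50 nM) in PBS pH 7.4, 0.01% Tween-20. Compound added for 30 min at RT, then streptavidin donor/nickel chelate acceptor beads (10 ug/mL) for 30 min.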
BAZ2B inh = BAZ2B (human) inhibition. Q9UIF8. AlphaScreen BAZ2B-H3K14Ac peptide displacement. Potency, µM (highest dose often 114 µM), actives largely listed as inhibitors. hit rate 4.4% among 360,000. AID 504333; further: nearly all actives have a fitted effect of over 60% in size
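Complex of BAZ2B and biotin-H3K14Ac (50 nM apiece) forms over 30 min at RT, then faces library compounds up to 110 uM for another 30 min; AlphaScreen beads added, 20 min dark incubation, luminescence read.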
GLS inhibitor = inhibitors of human glutaminase (GLS); Potency, µM (doses to about 45.5 µM), most hits filed as inhibitors; O94925; AID 624170; GLS enzymatic activity, qHTS titration; hit rate 0.21% among 410,000
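Human kidney-isoform GLS in 45 mM KH2PO4 pH 8.2, 0.02% Tween-20, with compound, started with 1mM L-Glutamine (added stock). Glutamate oxidase/HRP/Amplex red coupled fluorescence read at start and after 30 min at RT.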
G9a inh = inhibitors of human histone lysine methyltransferase G9a; G9a H3K9 monomethylation, AlphaScreen, 2 h; Q96KQ7; Potency, µM (series often up to 102 µM), usual class: inhibitors; AID 504332; hit rate 8.8% among 350,000; further: nearly all actives have a fitted effect of over 75% in size
Target sequence (Q96KQ7 913-1193 limits assumed): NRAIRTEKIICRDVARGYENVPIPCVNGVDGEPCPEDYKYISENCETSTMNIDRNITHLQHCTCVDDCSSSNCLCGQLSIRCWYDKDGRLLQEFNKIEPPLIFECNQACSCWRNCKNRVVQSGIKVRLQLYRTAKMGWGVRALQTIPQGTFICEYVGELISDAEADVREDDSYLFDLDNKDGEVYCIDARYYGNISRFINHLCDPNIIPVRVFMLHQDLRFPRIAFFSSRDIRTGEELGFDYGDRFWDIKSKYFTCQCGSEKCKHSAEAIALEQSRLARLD
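G9a (20 nM) was preincubated 15 min with compound, then reacted 2 h at room temperature with 500 nM biotin-H3K9 peptide and 20 µM SAM. Monomethyl-H3K9 detected by AlphaScreen using anti-H3K9me1 antibody.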
JMJD2A Tudor = blocks the human JMJD2A Tudor domain. AID 504339. Potency, µM (titrated, usually from 114 µM), most hits filed as inhibitors. AlphaScreen JMJD2A-Tudor / H3K4me3 peptide binding. O75164. hit rate 4.4% among 390,000; further: nearly all actives have a fitted effect of over 50% in size
L3MBTL1 inh = inhibitors of human L3MBTL1; AID 485360; Q9Y468; hit rate 0.66% among 230,000; Potency, µM (series often up to 57.1 µM), usual class: inhibitors; AlphaScreen L3MBTL1–H3K9me1 peptide binding; further: nearly all actives have a fitted effect of over 60% in size
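AlphaScreen proximity signal between nickel-chelate acceptor and streptavidin donor beads (final 10 ug/mL) reports binding of 50 nM L3MBTL1 to 75 nM biotin-H3 K9me1 peptide; complex incubated with compounds 30 min at room temperature; cefsulodin titration as control.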
A number is an active result; 0 = inactive; ? = inconclusive; - = no result given; ! = a repeat was not active; [ ] = another dose, or the depositor's remark. Rows were chosen to be rich in hits. Some 10% of all compounds tested hit in one or more screens of this group. The call rests on the fitted dose curve; in most records, active means well fitted curve in the direction sought with a large enough effect; inconclusive means small, poorly fitted or top-dose-only effect, or another doubt; inactive means no such curve, though single readings can be large; an effect the other way counts as inactive or inconclusive.

SMILES	HP1b chromo inh	BAZ2B inh	GLS inhibitor	G9a inh	JMJD2A Tudor	L3MBTL1 inh
N#Cc1nc(-c2ccccc2)oc1N1CCCCC1	0	0	0	?	0	0
Cc1cc(C)n(CCNC(=O)CC2C(=O)NCCN2Cc2ccccc2C(F)(F)F)n1 (stereo not given)	0	0	0	45µM	0	0
Cc1ccc(C(=O)Nc2nccs2)cc1	0	0	0	0	0	0
CSc1ccccc1C(=O)NCC1CCCO1 (stereo not given)	0	0	0	0	0	-
CC(c1ccc(F)cc1)n1c(Cn2ncc3ccccc3c2=O)n[nH]c1=S (stereo not given)	0	0	0	0	12.6µM	0
CCCCN1C(=O)C2(NNc3ccccc3O2)c2ccccc21 (stereo not given)	0	45µM	0	?	?	-
O=C(OCC#CCSc1nnc(-c2cccc3ccccc23)o1)c1ccco1	0	79µM!	0	0[0.501 µM]	0	?
O=C(COC(=O)C12CC3CC(CC(Br)(C3)C1)C2)NCc1ccco1	0	-	-	-	0	-
O=c1c(O[C@@H]2O[C@H](CO)[C@@H](O)[C@H](O)[C@H]2O)c(-c2ccc(O)cc2)oc2cc(O)cc(O)c12	0	-	0	-	0	0
O=C(CSc1n[nH]c(=O)[nH]c1=O)c1cccc([N+](=O)[O-])c1	0	?	0	31.6µM	0	-
Cc1ccc(C)c(NC(=O)C(Sc2cccc[n+]2[O-])c2ccccc2)c1 (stereo not given)	0	0	0	45µM	0	0
O=C(CSc1nnc(-c2ccncc2)n1Cc1ccco1)Nc1nc(-c2ccccc2)cs1	0	0	0	28µM	0	-
O=[N+]([O-])c1ccc(O)c(/C=N/Nc2nc3ccccc3[nH]2)c1	0	31.6µM	0	0	?	?
COc1ccc(C2N=C(Nc3nc4ccccc4o3)NC3=C2C(=O)CC(C)(C)C3)cc1 (stereo not given)	0	-	-	-	0	-
COc1ccc(OCc2ccc(-c3nc(C#N)c(N4CCC(C(N)=O)CC4)o3)o2)cc1	0	?	0	0	?	-
CN(C)c1ccc(N2C(=NC(=O)COc3ccccc3)SC3CS(=O)(=O)CC32)cc1 (stereo not given)	0	?	0	50µM	?	-
COCCNC(=O)CSc1cn(CC(=O)N2CCCCCC2)c2ccccc12	0	0	0	0	0	-
CC1CN(CCCCOc2ccc3ccccc3c2)CC(C)O1 (stereo not given)	?	?	0	2µM	1.4µM	0
Cc1cc(C(=O)CSc2nnnn2C)c(C)n1Cc1ccco1	0	71µM	0	?	?	0
COc1ccc(NC(=O)CC2C(=O)N(c3ccc(F)cc3)C(=O)N2Cc2cccnc2)cc1 (stereo not given)	0	0	0	?	0	-
CCOc1ccc(OCC(=O)OCC(=O)N2CCN(C(=O)c3ccco3)CC2)cc1	0	0	0	32µM	0	?
O=C(CSc1nc(=O)n(Cc2ccccn2)c2c1CCC2)Nc1ccccc1	0	0	0	0	0	-
CNS(=O)(=O)c1ccc(NCC2COc3ccccc3O2)c([N+](=O)[O-])c1 (stereo not given)	0	50µM	0	16µM	0	0
O=C(O)c1cccc(Nc2ccc3nonc3c2[N+](=O)[O-])c1	0	0	0	0	0	-
CC(C)c1nn2c(=O)cc(COC(=O)c3ccc(NC(=O)C4CCCCC4)cc3)nc2s1	0	0	0	0	0	-
SMILES	HP1b chromo inh	BAZ2B inh	GLS inhibitor	G9a inh	JMJD2A Tudor	L3MBTL1 inh
Cc1ccc(Nc2nc(N3CCOCC3)nc(N3CCOCC3)n2)cc1C	0	?	0	50µM	0	-
CCC(=O)n1nc(-c2ccccc2)nc1NCc1ccccc1	0	0	0	0[12.7 µM]	0	0
CC1=C(/C=C/C(=C/C=C/C(C)=C/C(=O)O)c2ccc(C)cc2)C(C)(C)CCC1	-	-	-	22µM	-	-
CCOc1ccc(C(=O)c2cn(Cc3ccc(OC)cc3)c3cc(OC)c(OC)cc3c2=O)cc1	0	0	0	0	0	-
CCC(=O)C1=C(c2cccc(OC)c2)N(C(=O)CC)n2c(nnc2C2CCCCC2)S1	0	0	0	0	0	-
CCN(c1ccccc1)S(=O)(=O)c1ccc(OC)c(NC(=O)c2c(C)noc2C)c1	0	0	0	0	0	0
CC(C)=CCC12Oc3cc(O)ccc3C1(O)Oc1cc(O)c([C@H]3C=C(C)CC(c4ccc(O)cc4O)[C@H]3C(=O)c3ccc(O)cc3O)c(O)c1C2=O (stereo not given in full)	0	-	0	-	40µM	-
